According to PubChem BioAssay (NCATS):
Results filed as inconclusive are left out. Active and inactive are the calls of the source. Calls follow the shape of the dose curve; as a rule, active = well fitted inhibition curve with a large enough effect; inconclusive = small, poorly fitted or top-dose-only effect; inactive = flat fitted curve, though single readings scatter.

test system: HEK293; assay: Cytotoxic Profiling of Annotated Libraries Using Quantitative High-Throughput Screening (AID 1296008); settings: Five cell lines viability, CellTiter-Glo ATP luminescence, 48-72 h; max response: hits give low values; also: nearly all actives have a fitted effect of over 60% in size
How it was run: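 Cytotoxicity was measured as CellTiter-Glo ATP luminescence, read after 10 min at room temperature. Compound treatment of the cells lasted 48 or 72 hr at 37 degrees Celsius in a qHTS format.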
% is scaled to controls: 0 for no effect and ±100 for the full control effect; potency is read from the fitted curve at half-maximal effect.

Row | Compound | max response | Potency | outcome
1 | CC(=O)OC1/C(C)=C/C(=O)C(OC(C)=O)C(C)(C)/C=C/C(C)C(=O)C2(OC(C)=O)CC(C)C(OC(=O)c3ccccc3)C12 (stereo not drawn) | -22.9% (inactive) |  | 
2 | COC1=CC(=O)CC(C)C12Oc1cc(OC)cc(O)c1C2=O (stereo not drawn) | 0.0359% (inactive) |  | 
3 | CC(=O)O[C@@H]1[C@H](O)[C@@H](O[C@@H]2O[C@@H](C)[C@H](O[C@@H]3OC[C@@H](O)[C@H](O[C@@H]4OC[C@@H](O)[C@H](O)[C@H]4O)[C@H]3O)[C@@H](O[C@@H]3O[C@H](CO)[C@@H](O)[C@H](O)[C@H]3O)[C@H]2O)[C@H](OC(=O)[C@]23CCC(C)(C)C[C@H]2C2=CCC4[C@@]5(C)CC[C@H](O[C@@H]6O[C@H](C(=O)O)[C@@H](O)[C@H](O[C@@H]7OC[C@@H](O)[C@H](O)[C@H]7O)[C@H]6O[C@@H]6O[C@H](CO)[C@H](O)[C@H](O)[C@H]6O)[C@@](C)(C=O)C5CC[C@@]4(C)[C@]2(C)CC3)O[C@@H]1C (stereo partly drawn) | -5.31% (inactive) |  | 
4 | COc1cc2ncnc(Nc3ccc(F)c(Cl)c3)c2cc1NC(=O)/C=C/CN1CCCCC1 |  | 7.31 µM (active) | 
5 | CCCC(=O)O[C@@H]1[C@@H]2[C@@H](OC(C)=O)[C@]3(C)C(=O)[C@H]4[C@@H](OC(C)=O)C(C)(C)C[C@H]4[C@]3(C)C(=O)[C@@]2(OC(C)=O)C[C@@H]1C | 3.97% (inactive) |  | 
6 | Cc1noc(-c2ccc(-c3ccc(CC(=O)O)cc3)cc2)c1NC(=O)O[C@H](C)c1ccccc1 | -14% (inactive) |  | 
7 | OCc1ccc(O[C@@H]2O[C@H](CO)[C@@H](O)[C@H](O)[C@H]2O)cc1 | -0.162% (inactive) |  | 
8 | CN1CCC(Nc2nc(Nc3ccc(Oc4ccccc4)cc3)c3c(=O)[nH]cc(Br)c3n2)CC1 |  | 2.31 µM (active) | 
9 | CC(C)CCC(=O)CC1c2ccccc2C(=O)N1c1ccc2ccc(Cl)nc2n1 (stereo not drawn) |  | 16.4 µM (active) | 
10 | O=C(O)[C@H](Cc1ccc(Nc2nccc3ccncc23)cc1)NC1=C(Br)C(=O)C12CCCCC2 | -11.7% (inactive) |  | 
11 | C=C[C@H]1[C@H](O[C@@H]2O[C@H](CO)[C@@H](O)[C@H](O)[C@H]2O)OC=C(C(=O)OC)[C@H]1CCOC(=O)c1cc(O)c(O)c(O)c1 | 0.889% (inactive) |  | 
12 | CO[C@H]1C[C@@H]2CC[C@@H](C)[C@@](O)(O2)C(=O)C(=O)N2CCCC[C@H]2C(=O)O[C@H]([C@H](C)C[C@H]2CC[C@@H](OP(C)(C)=O)[C@H](OC)C2)CC(=O)[C@H](C)/C=C(\C)[C@@H](O)[C@@H](OC)C(=O)[C@H](C)C[C@H](C)/C=C/C=C/C=C/1C |  | 0.0064 µM (active) | 
13 | CCCCNc1ncc2c(-c3ccc(F)cc3)nn(CC3CCC(N)CC3)c2n1 (stereo not drawn) | -110% (inactive) |  | 
14 | O=C(/C=C/c1cccc(S(=O)(=O)Nc2ccccc2)c1)NO |  | 3.99 µM (active) | 
15 | COC(=O)N1CCC(n2ncc3c(N4CCOCC4)nc(-c4ccc(NC(=O)Nc5ccc(CO)cc5)cc4)nc32)CC1 |  | 0.058 µM (active) | 
16 | CC(C)(C)c1ccc(S(=O)(=O)NCc2ccc(C(=O)Nc3cccnc3)cc2)cc1 |  | 0.326 µM (active) | 
17 | CCCNc1ccc2ncc(-c3ccc4[nH]ncc4c3)n2n1 |  | 1.64 µM (active) | 
18 | CC(O)/C=C/C1C(C)C(O[C@@H]2O[C@H](CO)[C@@H](O)[C@H](O)[C@H]2O)C(O)CC1(C)C (stereo partly drawn) | -16.1% (inactive) |  | 
19 | C[C@@H]1O[C@@H](O[C@@H]2[C@@H](O)[C@@H](O[C@]3(CO)O[C@H](CO)[C@@H](O)[C@@H]3OC(=O)/C=C/c3ccc(O)cc3)O[C@H](CO)[C@H]2OC(=O)/C=C/c2ccc(O)cc2)[C@H](O)[C@H](O)[C@H]1O[C@@H]1O[C@@H](C)[C@H](O[C@@H]2OC[C@](O)(CO)[C@H]2O)[C@@H](O)[C@H]1O |  |  | inactive
20 | O=C(C(c1ccccc1)c1ccccc1)N1CCN(CC(O)COc2cccc3ncccc23)CC1 (stereo not drawn) |  | 6.51 µM (active) | 
21 | O=C(CO)[C@@H](O)[C@H](O[C@@H]1O[C@H](CO)[C@H](O)[C@H](O)[C@H]1O)[C@H](O)CO |  |  | inactive
22 | O=C1NC(=O)C(c2cn(-c3ccccc3)nc2-c2ccc(F)cc2)N1 (stereo not drawn) | -6.53% (inactive) |  | 
23 | CCCC(=O)NCCc1csc(-c2ccc(Cl)cc2)n1 |  | 16.4 µM (active) | 
24 | CC1(CCOC2OC(CO)C(O)C(O)C2O)CCC23OC2(C1)C(O)CC1C(C)(C(=O)O)CCCC13C (stereo not drawn) | -6.41% (inactive) |  | 
25 | C=C(C)C(=O)O[C@H]1C[C@@](C)(O)C(=O)CC(O)/C(C)=C\[C@H]2OC(=O)C(=C)[C@H]12 (stereo partly drawn) |  | 5.08 µM (active) | 
26 | COC(=O)CC(O)CC(O)/C=C/c1c(C)ccc2c1C(O)CC(C)C2 (stereo not drawn) |  |  | inactive
27 | CC1(C)CCCC2(C)C1CC(=O)C13CC(CCC12)C(O)(CO)C3 (stereo not drawn) | 0.204% (inactive) |  | 
28 | C=C(C)C(=O)OC1CC2(C)OC(=CC2=O)C(=C)CC2OC(=O)C(COC)C12 (stereo not drawn) |  | 7.18 µM (active) | 
